Structures can show the parent of a compound that is named as a salt.
Columns and labels:
Details in all cases: incubation time: 27 h, anaerobic, 37 °C;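 for the amine columns active = adjusted P below 0.05 in both replicates with a change the same way and a mean fold change under 0.8 or over 1.25; inactive = the rest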
[1] = tested on: Clostridium sporogenes DSM 1664; assay: growth (OD595) fold change vs plate DMSO controls (fold change (ratio)); higher = more growth
In short: (§1)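 Anaerobic mGAM cultures in 96-well plates were grown for 27 h at 37 °C, and absorbance was then read at 595 nm. After blank and compound background correction with 20 µM compound solutions in water, a calibration factor of 5 gave OD. Growth is the fold change relative to the median of each plate's DMSO controls. Values are means of 2 biological replicates, with fold changes above 1.5 set to NA.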

Escherichia coli IAI1 [2] = assay: as above
In short: as §1

[3] = tested on: Klebsiella aerogenes DSM 30053; assay: as above
In short: as §1

[4] = tested on: Ruminococcus gnavus DSM 108212; assay: as above
In short: as §1

[5] = tested on: Klebsiella aerogenes DSM 30053; assay: fold change of Histamine concentration vs plate DMSO controls (fold change (ratio)); higher = more amine produced, active = hit call of the paper (significant change in both replicates, either direction)
In short: (§2)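 In 80 µL wells, cultures of four gut bacterial strains in mGAM started at OD 0.1 before a 1:1 dilution and grew anaerobically at 37 °C for 27 h. Compounds were added to 20 µM final, except sweeteners at 50 µM final. After extraction of whole cultures with cold acetonitrile/methanol plus 0.1% formic acid and centrifugation, amines were measured by LC–triple-quadrupole MS in dynamic MRM mode against external calibration curves, with within-batch drift correction. Values give fold change over DMSO controls on the same plate, averaged across 2 biological replicates.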

[6] = tested on: Clostridium sporogenes DSM 1664; assay: fold change of Tryptamine concentration vs plate DMSO controls (fold change (ratio)); higher = more amine produced, active = hit call of the paper (significant change in both replicates, either direction)
In short: as §2

[7] = tested on: Ruminococcus gnavus DSM 108212; assay: as above
In short: as §2

Escherichia coli IAI1 [8] = assay: fold change of Putrescine concentration vs plate DMSO controls (fold change (ratio)); higher = more amine produced, active = hit call of the paper (significant change in both replicates, either direction)
In short: as §2

[9] = tested on: Klebsiella aerogenes DSM 30053; assay: as above
In short: as §2

Escherichia coli IAI1 [10] = assay: fold change of Cadaverine concentration vs plate DMSO controls (fold change (ratio)); higher = more amine produced, active = hit call of the paper (significant change in both replicates, either direction)
In short: as §2

[11] = tested on: Klebsiella aerogenes DSM 30053; assay: as above
In short: as §2

[12] = tested on: Ruminococcus gnavus DSM 108212; assay: fold change of 2-Phenylethylamine concentration vs plate DMSO controls (fold change (ratio)); higher = more amine produced, active = hit call of the paper (significant change in both replicates, either direction)
In short: as §2

SMILES	growth [1]	growth (Escherichia coli IAI1 [2])	growth [3]	growth [4]	fold change of Histamine concentration [5]	fold change of Tryptamine concentration [6]	fold change of Tryptamine concentration [7]	fold change of Putrescine concentration (Escherichia coli IAI1 [8])	fold change of Putrescine concentration [9]	fold change of Cadaverine concentration (Escherichia coli IAI1 [10])	fold change of Cadaverine concentration [11]	fold change of 2-Phenylethylamine concentration [12]
CNCCC(Oc1ccc(C(F)(F)F)cc1)c1ccccc1 (stereo not drawn) [Fluoxetine hydrochloride] (20 µM)	1.18	1.02	1.03	1.2	0.972 (inactive)	0.945 (inactive)	0.882 (inactive)	0.927 (inactive)	0.993 (inactive)	1.19 (inactive)	0.995 (inactive)	0.907 (inactive)
Oc1ccc2ccccc2c1N=Nc1ccccc1 [Sudan I (1-phenylazo-2-hydroxynaphthalene)] (20 µM)	0.978	1.06	1.08	1.12	0.924 (inactive)	0.919 (inactive)	1.04 (inactive)	0.952 (inactive)	0.893 (inactive)	0.915 (inactive)	1.08 (inactive)	1.07 (inactive)
NS(=O)(=O)c1cc2c(cc1C(F)(F)F)NCNS2(=O)=O [Hydroflumethiazide] (20 µM)	0.947	1.05	0.989	0.941	0.965 (inactive)	0.92 (inactive)	0.987 (inactive)	1.06 (inactive)	1.01 (inactive)	1 (inactive)	1.01 (inactive)	0.935 (inactive)
Cc1nn(C)c(Oc2ccccc2)c1/C=N/OCc1ccc(C(=O)OC(C)(C)C)cc1 (20 µM)	1.15	1.03	1.02	0.998	0.993 (inactive)	0.918 (inactive)	1.04 (inactive)	1.02 (inactive)	1.06 (inactive)	0.987 (inactive)	1.03 (inactive)	0.974 (inactive)
O=C(NCCNCC(O)COc1ccc(O)cc1)N1CCOCC1 (stereo not drawn) [Xamoterol hemifumarate] (20 µM)	1.1	0.989	0.983	1	1.06 (inactive)	0.992 (inactive)	0.889 (inactive)	1.03 (inactive)	1.03 (inactive)	1 (inactive)	0.986 (inactive)	0.868 (inactive)
COc1cc(NS(=O)(=O)c2ccc(N)cc2)nc(OC)n1 [Sulfadimethoxine] (20 µM)	0.79	0.992	1.1	1.01	0.891 (inactive)	1.05 (inactive)	1.29 (active)	0.887 (inactive)	0.946 (inactive)	0.888 (inactive)	1.03 (inactive)	1.53 (active)
Nc1ccn([C@H]2CC[C@@H](CO)O2)c(=O)n1 [Zalcitabine] (20 µM)	1.05	1.04	0.995	0.997	1.03 (inactive)	1.02 (inactive)	1.04 (inactive)	1.09 (inactive)	0.978 (inactive)	0.975 (inactive)	0.997 (inactive)	1.02 (inactive)
N[C@@H](Cc1c[nH]c2ccccc12)C(=O)O [L-Tryptophan] (20 µM)	1.02	0.993	0.989	1.19	1.02 (inactive)	1.04 (inactive)	1.05 (inactive)	0.985 (inactive)	0.995 (inactive)	1.03 (inactive)	0.993 (inactive)	1.08 (inactive)
Nc1cc(-c2ccncc2)c[nH]c1=O [Amrinone] (20 µM)	1.17	0.984	1.02	1.19	0.956 (inactive)	1.05 (inactive)	1 (inactive)	1.02 (inactive)	0.998 (inactive)	0.982 (inactive)	1.02 (inactive)	0.97 (inactive)
O=C1OC(CN2CCOCC2)CN1/N=C/c1ccc([N+](=O)[O-])o1 (stereo not drawn) [Furaltadone hydrochloride] (20 µM)	0.861	1.04	0.945	0.987	0.938 (inactive)	0.89 (inactive)	0.852 (inactive)	0.777 (inactive)	0.939 (inactive)	1.7 (active)	1.01 (inactive)	0.929 (inactive)
O=C1[C@H](CC[C@H](O)c2ccc(F)cc2)[C@@H](c2ccc(O)cc2)N1c1ccc(F)cc1 [Ezetimibe] (20 µM)	1.3	1.1	1.02	0.955	0.972 (inactive)	0.796 (inactive)	0.858 (inactive)	1.02 (inactive)	1 (inactive)	0.987 (inactive)	0.992 (inactive)	0.832 (inactive)
CC(=O)OCC(=O)[C@@]1(OC(C)=O)[C@@H](C)C[C@H]2[C@@H]3C[C@H](F)C4=CC(=O)C=C[C@]4(C)[C@@]3(F)[C@@H](O)C[C@@]21C [Diflorasone Diacetate] (20 µM)	1.05	0.996	0.978	0.993	1.03 (inactive)	1.03 (inactive)	1.01 (inactive)	0.969 (inactive)	1.01 (inactive)	1.02 (inactive)	0.989 (inactive)	0.978 (inactive)
CC1Cc2ccccc2N1NC(=O)c1ccc(Cl)c(S(N)(=O)=O)c1 (stereo not drawn) [Indapamide] (20 µM)	1.04	1.02	0.929	0.659	1 (inactive)	1.01 (inactive)	1.01 (inactive)	1 (inactive)	1 (inactive)	0.977 (inactive)	1 (inactive)	1.03 (inactive)
CN(C)CCC(c1ccccc1)c1ccccn1 (stereo not drawn) [Pheniramine maleate] (20 µM)	1.03	0.982	0.985	0.784	1.02 (inactive)	0.954 (inactive)	0.877 (inactive)	0.896 (inactive)	1.01 (inactive)	1.27 (active)	0.986 (inactive)	0.798 (inactive)
O=C(O)CCNC(=O)c1ccc(/N=N/c2ccc(O)c(C(=O)O)c2)cc1 [Balsalazide disodium salt] (20 µM)	1	1	1.02	0.934	0.892 (inactive)	0.993 (inactive)	1.21 (inactive)	0.893 (inactive)	1.01 (inactive)	0.963 (inactive)	1.11 (inactive)	1.51 (active)
CN(CCCN1c2ccccc2CCc2ccccc21)CC(=O)c1ccc(Cl)cc1 [Lofepramine] (20 µM)	1.02	0.937	1.02	1.2	0.986 (inactive)	1.04 (inactive)	0.891 (inactive)	1.01 (inactive)	1.03 (inactive)	0.989 (inactive)	0.999 (inactive)	0.851 (inactive)
O=C1c2c(O)cccc2Cc2cccc(O)c21 [Anthralin] (20 µM)	1.07	0.981	1.03	0.95	1.05 (inactive)	1.1 (inactive)	0.996 (inactive)	1.02 (inactive)	1.01 (inactive)	0.992 (inactive)	0.999 (inactive)	0.91 (inactive)
Cc1ccc(=O)n(-c2ccccc2)c1 [Pirfenidone] (20 µM)	0.978	0.995	0.983	0.984	1.02 (inactive)	1.04 (inactive)	0.978 (inactive)	1.01 (inactive)	1.01 (inactive)	1.01 (inactive)	0.981 (inactive)	0.958 (inactive)
CC[C@@H]([C@H](C)O)n1ncn(-c2ccc(N3CCN(c4ccc(OC[C@@H]5CO[C@@](Cn6cncn6)(c6ccc(F)cc6F)C5)cc4)CC3)cc2)c1=O [Posaconazole hydrate] (20 µM)	0.942	1.02	1.02	1.03	1.11 (inactive)	0.993 (inactive)	1 (inactive)	1.04 (inactive)	1.03 (inactive)	1.02 (inactive)	0.992 (inactive)	1.02 (inactive)
O=C(O)c1ccccc1OP(=O)(O)O [Fosfosal] (20 µM)	0.91	1.01	1.01	1.17	0.997 (inactive)	1.05 (inactive)	1.03 (inactive)	0.942 (inactive)	1 (inactive)	0.995 (inactive)	0.995 (inactive)	1.04 (inactive)
C[C@H](CCC(=O)O)[C@H]1CC[C@H]2[C@@H]3CC[C@@H]4C[C@H](O)CC[C@]4(C)[C@H]3CC[C@]12C [Lithocholic acid] (20 µM)	1.13	1.01	1.19	0.903	0.9 (inactive)	1.03 (inactive)	1.05 (inactive)	1.06 (inactive)	0.999 (inactive)	0.975 (inactive)	1.03 (inactive)	1.09 (inactive)
COc1ccc(C(=O)NCc2cccnc2)cc1C(=O)NCc1cccnc1 [Picotamide monohydrate] (20 µM)	0.983	0.972	0.998	0.842	1.07 (inactive)	1.06 (inactive)	0.926 (inactive)	0.989 (inactive)	1.05 (inactive)	0.962 (inactive)	1.02 (inactive)	0.866 (inactive)
Cc1cc(-c2ccccc2)nnc1NCCN1CCOCC1 [Minaprine dihydrochloride] (20 µM)	1.21	0.985	0.972	1.16	0.939 (inactive)	1.01 (inactive)	0.991 (inactive)	0.963 (inactive)	0.998 (inactive)	1.01 (inactive)	1 (inactive)	0.955 (inactive)
C[C@@H]1C[C@H]2[C@@H]3CCC4=CC(=O)C=C[C@]4(C)[C@@]3(Cl)[C@@H](O)C[C@]2(C)[C@@]1(OC(=O)c1ccco1)C(=O)CCl [Mometasone furoate] (20 µM)	1.08	0.984	1.14	1.04	0.923 (inactive)	0.991 (inactive)	0.889 (inactive)	1.02 (inactive)	1 (inactive)	1.03 (inactive)	1.03 (inactive)	0.898 (inactive)

— the supplement of paper PMC12494721
